# Source: the supplement of paper PMC10681739
# Legend:
# [1] = target: T1, ETS1 (UniProt P14921); assay: ETS1 binding intensity (PBM fluorescence), ETS1 alone (arbitrary fluorescence units); higher = stronger binding; details: ETS1 concentration 1 nM; RUNX1 concentration 0 nM
# T1 sequence: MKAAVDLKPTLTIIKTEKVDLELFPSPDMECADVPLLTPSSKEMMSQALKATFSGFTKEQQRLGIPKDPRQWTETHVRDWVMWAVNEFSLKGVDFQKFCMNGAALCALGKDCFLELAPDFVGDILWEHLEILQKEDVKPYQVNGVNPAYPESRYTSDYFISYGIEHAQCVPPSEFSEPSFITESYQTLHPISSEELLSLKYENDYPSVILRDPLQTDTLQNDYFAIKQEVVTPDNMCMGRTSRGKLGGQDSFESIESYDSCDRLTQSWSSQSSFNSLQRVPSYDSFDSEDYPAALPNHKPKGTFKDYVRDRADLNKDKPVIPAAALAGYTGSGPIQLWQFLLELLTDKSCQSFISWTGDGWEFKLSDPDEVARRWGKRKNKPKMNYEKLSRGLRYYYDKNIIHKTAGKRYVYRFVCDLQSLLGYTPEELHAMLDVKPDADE
# [2] = target: T1, ETS1; assay: ETS1 binding intensity (PBM fluorescence) in presence of RUNX1, normalised to ETS1-only experiment (arbitrary fluorescence units); higher = stronger binding; details: ETS1 concentration 1 nM; RUNX1 concentration 25 nM
# [3] = target: T1, ETS1; assay: TF binding intensity (PBM fluorescence), negative control probe (arbitrary fluorescence units); higher = stronger binding
# Experimental: (§1)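 gcPBM negative-control 36-bp genomic probes lacking TF binding sites. Each was incubated with recombinant human ETS1 or RUNX1 alone and detected by antibody fluorescence. Values are medians over replicate spots (4 spots for the ETS1-RUNX1 arrays, 3 for the ETS1-ETS1 array). The probes sit in constant array flanks that are not printed.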
# [4] = target: RUNX1 (UniProt Q01196); assay: RUNX1 binding intensity (PBM fluorescence), RUNX1 alone (arbitrary fluorescence units); higher = stronger binding; details: RUNX1 concentration 2 nM; ETS1 concentration 0 nM
# Experimental: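 Cooperative gcPBM on 36-bp genomic probes with neighbouring ETS1 and RUNX1 sites. Recombinant human RUNX1 (2 nM) was incubated alone or with ETS1 (25 nM) and detected with anti-RUNX1 antibody plus Alexa488 secondary. Values are medians over 4 replicate spots; the RUNX1+ETS1 data were normalised to the RUNX1-only data. The probes sit in constant array flanks that are not printed.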
# [5] = target: RUNX1 (UniProt Q01196); assay: TF binding intensity (PBM fluorescence), negative control probe (arbitrary fluorescence units); higher = stronger binding
# Experimental: as §1
# 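Throughout, for RUNX1 binding intensity (PBM fluorescence), RUNX1 alone: Full-length recombinant human RUNX1 bound to double-stranded 36-bp genomic probes on a high-density microarray, scored as Alexa488 fluorescence per spot via anti-RUNX1 antibody, median of four replicate spots.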
# Chain of RUNX1 (Q01196 whole entry): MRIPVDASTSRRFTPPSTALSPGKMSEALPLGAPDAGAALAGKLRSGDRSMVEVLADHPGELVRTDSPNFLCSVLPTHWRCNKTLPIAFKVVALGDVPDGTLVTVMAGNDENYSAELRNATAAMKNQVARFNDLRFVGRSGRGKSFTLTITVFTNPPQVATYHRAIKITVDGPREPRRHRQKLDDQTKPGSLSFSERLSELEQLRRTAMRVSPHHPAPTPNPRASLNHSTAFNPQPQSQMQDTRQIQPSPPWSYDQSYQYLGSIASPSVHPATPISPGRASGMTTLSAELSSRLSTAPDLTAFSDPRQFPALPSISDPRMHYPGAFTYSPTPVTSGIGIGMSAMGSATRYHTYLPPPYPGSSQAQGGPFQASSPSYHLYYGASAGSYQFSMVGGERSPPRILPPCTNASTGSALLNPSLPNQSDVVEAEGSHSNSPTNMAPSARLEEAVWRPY
sequence,measurement,setting,value
TTTTCCCACTTCCTAGGTTGTGGTGGGGATTACACA,ETS1 binding intensity,[1],475
same,ETS1 binding intensity,[2],571
GAAAGCACGTGTTTCCTGCGGCTGCACCCCAGCACC,ETS1 binding intensity,[1],479
same,ETS1 binding intensity,[2],386
CCCCTTCATCCGCCTCTCTCTCACCGCGCCGCTCCC,ETS1 binding intensity,[1],449
same,ETS1 binding intensity,[2],330
CGGCGCTCGCGGAAGTGCCGCGGTGCCTGCTCTGCA,ETS1 binding intensity,[1],796
same,ETS1 binding intensity,[2],759
AGTTCAAAAAAGCCCAAATGCTATAGGGACAACAAC (protein concentration 10 nM),TF binding intensity,[3],148
GCAGGAAGACTAACACAAAACCATCAAACCACTCTG,ETS1 binding intensity,[1],511
same,ETS1 binding intensity,[2],543
GTCGGGAAGTAGGCGGGGTGACGTGTGGTTGACGAG,ETS1 binding intensity,[1],426
same,ETS1 binding intensity,[2],546
TCAGGGGTGGGAGGAAGTGGTTAGGATCAGCCTGGG,RUNX1 binding intensity,[4],776
GCGGGAAAAGGGAAGTTTGCGGGAGGTCAAATCCAC,RUNX1 binding intensity,[4],867
same,ETS1 binding intensity,[2],550
CTCACACCCAGTCCCAGGAAGCGAGCCCCACGTCGC (protein concentration 2 nM),TF binding intensity,[5],894
GGCAGCCGATGCATCCTGCGGTGTGTGGCCCTCAGA,RUNX1 binding intensity,[4],787
ACAGCTGAATTCTCACTTCCTTCGTCTCTGAGCCTG (protein concentration 2 nM),TF binding intensity,[5],874
CCAGCGGAAAGCCGGTCAGGGGGAACCGCGGCGGGG,RUNX1 binding intensity,[4],893
TCCAGGGCCACCCCATTTCCTGCCCTCAGCACTTCG (protein concentration 2 nM),TF binding intensity,[5],929
